# In the supplement of paper PMC9135407:
# Structures can show the parent of a compound that is named as a salt. Out of some 5,800 compounds screened, about 620 (11%) showed activity. Many of the other results were omitted from the sample, so actives are more common in it than they were. Unmarked numbers belong to inactive results.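 How the source made its calls: active = score above a cut-off or among the top three wells of a plate; in these data no inactive exceeds 0.85.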
# System: primary human hepatic stellate cells (donor 1)
# Test: scaled lipid accumulation score (0 = DMSO-like, 1 = nortriptyline-like); higher = stronger HSC inactivation (lipid re-accumulation), active = hit call of the paper
# Conditions: 48 h
# Procedure: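 Primary lipid accumulation screen in primary human hepatic stellate cell myofibroblasts (donor 1, passage 8) in 384-well plates. 100 nL of library compound was pin-transferred into 30 µL medium in duplicate, and cells were treated for 48 h. The 'Scaled' score combines distance from plate baseline, toxicity and reproducibility penalties, and is normalised to nortriptyline (positive) and DMSO (negative) controls on each plate. A hit is defined as scaled >0.85 or among the top 3 wells per plate.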
# [1] = library stock concentration: 3.33 mM
# [2] = library stock concentration: 10 mM
# [3] = library stock concentration: 80 uM
# [4] = library stock concentration: 400 uM
# [5] = library stock concentration: 2 mM
# [6] = library stock concentration: 1 mM
smiles,measurement,setting,value
"CNCCNS(=O)(=O)c1cccc2cnccc12 [H-8, Dihydrochloride]",scaled lipid accumulation score,[1],≤ 0
Cl.Cl.O=S(=O)(NCCNC/C=C/c1ccc(Br)cc1)c1cccc2cnccc12 [H 89 dihydrochloride],scaled lipid accumulation score,[2],1.26 (active)
O=S(=O)(NCCNC/C=C/c1ccc(Br)cc1)c1cccc2cnccc12 [listing 1 of 2 here],scaled lipid accumulation score,[3],≤ 0
same,scaled lipid accumulation score,[4],≤ 0
same,scaled lipid accumulation score,[5],0.134
"O=S(=O)(NCCNC/C=C/c1ccc(Br)cc1)c1cccc2cnccc12 [H-89, Dihydrochloride]",scaled lipid accumulation score,[1],≤ 0
"NC(N)=NCCNS(=O)(=O)c1cccc2cnccc12 [HA 1004, Dihydrochloride]",scaled lipid accumulation score,[1],≤ 0
O=S(=O)(NCCNCC=Cc1ccc(Br)cc1)c1cccc2cnccc12,scaled lipid accumulation score,[1],0.01
same,scaled lipid accumulation score,[2],0.542
NC(N)=NCCNS(=O)(=O)c1cccc2cnccc12,scaled lipid accumulation score,library stock concentration: 17 mM,0.047
O=S(=O)(NCCNC/C=C/c1ccc(Br)cc1)c1cccc2cnccc12 [listing 2 of 2 here],scaled lipid accumulation score,[2],0.989 (active)
CNCCNS(=O)(=O)c1cccc2cnccc12 [H-8 dihydrochloride],scaled lipid accumulation score,[2],0.048
"CCCCCC(=O)CC[C@H]1[C@H](O)CC(=O)[C@@H]1C/C=C\CCCC(=O)O [13,14-dihydro-15-keto Prostaglandin E2]",scaled lipid accumulation score,[6],≤ 0
O=C1NC(=O)c2cc(Nc3ccc(F)cc3)c(Nc3ccc(F)cc3)cc21,scaled lipid accumulation score,[2],≤ 0
CC1=C(C(=O)OCCN(Cc2ccccc2)c2ccccc2)C(c2cccc([N+](=O)[O-])c2)C(P2(=O)OCC(C)(C)CO2)=C(C)N1 (stereo unspecified) [Efonidipine hydrochloride monoethanolate],scaled lipid accumulation score,[2],≤ 0
COc1ccccc1CNC1CCCNC1c1ccccc1 (stereo unspecified),scaled lipid accumulation score,[2],0.474
CCCCC[C@H](O)/C=C/C=C\C=C\C=C\[C@@H](O)[C@@H](O)CCCC(=O)O [Lipoxin A4],scaled lipid accumulation score,library stock concentration: 100 uM,≤ -0.021
CC(C)N(CCCNC(=O)Nc1ccc(C(C)(C)C)cc1)C[C@H]1O[C@@H](n2cc(Br)c3c(N)ncnc32)[C@H](O)[C@@H]1O [listing 1 of 2 here],scaled lipid accumulation score,[2],1.12 (active)
CC(C)N(CCCNC(=O)Nc1ccc(C(C)(C)C)cc1)C[C@H]1O[C@@H](n2cc(Br)c3c(N)ncnc32)[C@H](O)[C@@H]1O [listing 2 of 2 here],scaled lipid accumulation score,[1],0.805
CC(C)N(CCCNC(=O)Nc1ccc(C(C)(C)C)cc1)C[C@H]1O[C@@H](n2ccc3c(N)ncnc32)[C@H](O)[C@@H]1O,scaled lipid accumulation score,[1],0.204
same,scaled lipid accumulation score,[2],0.636
"CCCCCCCC/C=C/CCCCCCCC(=O)Nc1c(C(C)C)cccc1C(C)C [Oleic Acid-2,6-diisopropylanilide]",scaled lipid accumulation score,[6],≤ 0
CCCCCCCCCCCCCCCCC(=O)NCCO [Heptadecanoyl Ethanolamide],scaled lipid accumulation score,[6],≤ 0
CC(C)c1cc(C(=O)N2Cc3ccc(CN4CCN(C)CC4)cc3C2)c(O)cc1O,scaled lipid accumulation score,[1],0.544
same,scaled lipid accumulation score,[2],0.828
C[C@@H](Oc1cc(-n2cnc3ccc(CN4CCN(C)CC4)cc32)sc1C(N)=O)c1ccccc1C(F)(F)F [listing 1 of 3 here],scaled lipid accumulation score,[3],≤ 0
same,scaled lipid accumulation score,[4],0.039
same,scaled lipid accumulation score,[2],0.788
C[C@@H](Oc1cc(-n2cnc3ccc(CN4CCN(C)CC4)cc32)sc1C(N)=O)c1ccccc1C(F)(F)F [listing 2 of 3 here],scaled lipid accumulation score,[5],0.915 (active)
same,scaled lipid accumulation score,[2],1.2 (active)
C[C@@H](Oc1cc(-n2cnc3ccc(CN4CCN(C)CC4)cc32)sc1C(N)=O)c1ccccc1C(F)(F)F [listing 3 of 3 here],scaled lipid accumulation score,[1],1.22 (active)
COc1cc2ncn(-c3cc(OCc4ccccc4S(C)(=O)=O)c(C#N)s3)c2cc1OC [IKK-3 Inhibitor IX],scaled lipid accumulation score,[1],≤ 0
COc1cc2ncn(-c3cc(OCc4ccccc4C(F)(F)F)c(C(N)=O)s3)c2cc1OC [listing 1 of 2 here],scaled lipid accumulation score,[3],≤ 0
same,scaled lipid accumulation score,[4],≤ 0
same,scaled lipid accumulation score,[5],≤ 0
same,scaled lipid accumulation score,[2],0.764
COc1cc2ncn(-c3cc(OCc4ccccc4C(F)(F)F)c(C(N)=O)s3)c2cc1OC [listing 2 of 2 here],scaled lipid accumulation score,[2],0.992 (active)
O=C1N(c2ccccc2)c2ccccc2C1(Cc1ccncc1)Cc1ccncc1 [Linopirdine],scaled lipid accumulation score,[2],≤ -0.051
O=C1N(c2ccccc2)c2ccccc2C1(Cc1ccncc1)Cc1ccncc1 [Linopirdine dihydrochloride],scaled lipid accumulation score,[2],≤ -0.001
O=C1N(c2ccccc2)c2ccccc2C1(Cc1ccncc1)Cc1ccncc1,scaled lipid accumulation score,[2],≤ 0
O=C(O)c1ccc(-c2ccc3cc(O)c(C45CC6CC(CC(C6)C4)C5)cc3c2)cc1,scaled lipid accumulation score,[2],0.021
CC[C@H]1OC(=O)[C@H](C)C(=O)[C@H](C)[C@@H](O[C@@H]2O[C@H](C)C[C@H](N(C)C)[C@H]2O)[C@](C)(OC)C[C@@H](C)C(=O)[C@H](C)[C@H]2N(CCCCn3cnc(-c4cccnc4)c3)C(=O)O[C@]12C [Telithromycin],scaled lipid accumulation score,[2],≤ -0.027
CC[C@H]1OC(=O)[C@H](C)C(=O)[C@H](C)[C@@H](O[C@@H]2O[C@H](C)C[C@H](N(C)C)[C@H]2O)[C@](C)(OC)C[C@@H](C)C(=O)[C@H](C)[C@H]2N(CCCCn3cnc(-c4cccnc4)c3)C(=O)O[C@]12C,scaled lipid accumulation score,[2],0.448
CCCCC[C@H](O)/C=C/[C@H]1C=CC(=O)[C@H]1C/C=C\CCCC(=O)O [8-iso Prostaglandin A2],scaled lipid accumulation score,[6],≤ 0
CCCCCCCCCCCCCC(=O)N[C@H](CO)[C@H](O)c1ccc([N+](=O)[O-])cc1,scaled lipid accumulation score,[6],0.012
CC(C)C[C@@H](/C=C/S(C)(=O)=O)NC(=O)[C@H](CC(C)C)NC(=O)[C@H](CC(C)C)NC(=O)OCc1ccccc1,scaled lipid accumulation score,library stock concentration: 9.1 mM,0.738
